Assay results as given in PubChem BioAssay (NCI).
The panel holds about 79,000 compounds, 15% with a hit somewhere; the sample as a whole holds those more often. Cut-off read from the data, not from the text of the source: active = growth inhibition above about 70%; inactive = the rest.

Columns and labels:
[1] = NCI Yeast Anticancer Drug Screen. Data for the rad50 strain (AID 155);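 note: 0% = growth of vehicle-only cultures of the same strain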; conditions: S. cerevisiae rad50 strain growth inhibition; at 50.0 µM; active compounds read high
Summary of the method: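 DNA repair mutant yeast, compound exposure, growth read-out; inhibition is taken relative to vehicle.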

[2] = NCI Yeast Anticancer Drug Screen. Data for the mec2-1 strain (AID 157); conditions: S. cerevisiae mec2-1 strain, at 50.0 µM, active compounds read high
Summary of the method: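 Mutant yeast (mec2-1) grown with compound; growth inhibition relative to vehicle control reported.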

[3] = NCI Yeast Anticancer Drug Screen. Data for the sgs1 mgt1 strain (AID 161);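 note: 0% = growth of cultures given vehicle only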; conditions: S. cerevisiae sgs1 mgt1 strain, at 50.0 µM, active compounds read high
Summary of the method: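 Growth of a repair-deficient yeast mutant was monitored after compound treatment and expressed as inhibition relative to vehicle-treated cultures.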

[4] = NCI Yeast Anticancer Drug Screen. Data for the cln2 rad14 strain (AID 165);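 note: 0% = growth equal to vehicle treated cultures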; conditions: S. cerevisiae cln2 rad14 strain, at 50.0 µM, active compounds read high
Summary of the method: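 Readout is yeast growth inhibition versus vehicle-treated controls, using a strain with cln2 and rad14 alterations exposed to compound.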

[5] = NCI Yeast Anticancer Drug Screen. Data for the bub3 strain (AID 167); conditions: S. cerevisiae bub3 mutant strain, at 50.0 µM, active compounds read high
Summary of the method: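 In this screen, a yeast mutant lacking normal mitotic checkpoint function is challenged with compound. Relative growth versus vehicle gives the inhibition value.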

[6] = NCI Yeast Anticancer Drug Screen. Data for the mlh1 rad18 strain (AID 175); conditions: S. cerevisiae mlh1 rad18 strain growth inhibition; at 50.0 µM; active compounds read high
Summary of the method: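 Genetically defined yeast (DNA repair-deficient) exposed to compounds; growth inhibition determined relative to vehicle.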

Measured: growth inhibition

Cn1cc(C2NC(=O)c3ccccc3N2)c2ccccc21 (stereo unspecified)
inactive: [1] -25.1% | [2] -15.7% | [3] -7.1% | [4] 12% | [5] -15% | [6] -11.7%

C=CCSc1nc2ccc(N=Cc3ccc([N+](=O)[O-])cc3)cc2s1
inactive: [1] 2.05% | [2] -12.5% | [3] -8.7% | [4] -14.6% | [5] 5.95% | [6] -21.2%

N#Cc1c(N)ncn1C1OC(CO)C(O)C1O (stereo unspecified)
inactive: [1] -17.6% | [2] -7.6% | [3] -20.9% | [4] -16.3% | [5] 0.15% | [6] -13.3%

CC(C)(C)c1ccn[nH]1.CC(C)(C)c1ccn[nH]1.[Cl-].[Cl-].[O]=[V][O-]
inactive: [1] 0.9% | [2] -12.4% | [3] 9.65% | [4] -29.2% | [5] -21.8% | [6] -12.8%

CC1=CC(=O)[C@@H](O)[C@]2(C)[C@H]3[C@@]4(O)OC[C@]35[C@H]([C@@H](CO)[C@H]4O)[C@@H](OC3OC(CO)C(O)C(O)C3O)C(=O)O[C@@H]5C[C@@H]12 (stereo partly specified)
inactive: [1] -9.55% | [2] -14.5% | [3] -19.2% | [4] 2.65% | [5] -25.1% | [6] -25.9%

C=CC1C(OC2OC(CO)C(O)C(O)C2O)OC=C(C(=O)OC)C1CC=O (stereo unspecified)
inactive: [1] 32.9% | [2] 11.9% | [3] 4.15% | [4] 13.4% | [5] 18.3% | [6] 32.7%

C[S+]1C=C(c2ccccc2)SC=C1c1ccccc1 (stereo unspecified)
inactive: [1] 35.2% | [2] 32.9% | [3] 59.6% | [4] 8.3% | [5] 47% | [6] 55%

c1ccc([Si]2(c3ccccc3)[Si](c3ccccc3)(c3ccccc3)[Si](c3ccccc3)(c3ccccc3)[Si]2(c2ccccc2)c2ccccc2)cc1
inactive: [1] 6% | [2] -1.4% | [3] -35% | [4] -1.45% | [5] -0.45% | [6] 3.75%

CCOC(=O)/C(C#N)=C/c1c[nH]c2ccccc12
inactive: [1] 19.6% | [2] 6.05% | [3] 3.5% | [4] 23.8% | [5] 19.3% | [6] 31.4%

Clc1ccc(CNc2ncnc3nc(Cl)[nH]c23)cc1
inactive: [1] -14.4% | [2] -14.9% | [3] -4.6% | [4] -41.2% | [5] -10.2% | [6] -23.9%

C=C1CN(C2=NCCO2)C1
inactive: [1] -17.6% | [2] -39.6% | [3] -5.65% | [4] -12.9% | [5] -13.6% | [6] 4.05%

CC1=NN(C(=O)CC(=O)Nc2ccccc2Cl)C(=O)C1N=Nc1ccc(C(=O)O)cc1 (stereo unspecified)
inactive: [1] -3.35% | [2] -6.85% | [3] 6.75% | [4] -9.75% | [5] -5.6% | [6] 17.8%

Cc1c(/C=N/NC(=O)c2ccc(Cl)cc2)c(=O)n(-c2ccccc2)n1C
inactive: [1] -43% | [2] -20.9% | [3] -53.4% | [4] -32.4% | [5] -52% | [6] -65.2%

CCOC(=O)c1ccc(NN=NCCF)cc1
inactive: [1] 15.8% | [2] 10% | [3] 0.4% | [4] 6.4% | [5] -32.5% | [6] -44.1%

CC(C)CCN(CC(C)C)C(=O)c1ccc([N+](=O)[O-])cc1 (tested in a mixture with another compound)
inactive: [1] 16.1% | [2] 0.6% | [3] 8.75% | [4] -3.25% | [5] -5.6% | [6] 14.1%

Fc1ccc(-c2nc3ccccc3[nH]2)cc1
inactive: [1] -9.6% | [2] 23.9% | [3] -1.2% | [4] -8.4% | [5] -4.4% | [6] -7.05%

Cc1ccc(S(=O)(=O)OC2CC(C(C)(C)C)CCC2c2ccccc2)cc1 (stereo unspecified)
inactive: [1] -29.1% | [2] -7% | [3] -48.9% | [4] -84.2% | [5] -5.15% | [6] 5.9%

CCCOC(=O)C(=O)OCCC
inactive: [1] 2.15% | [2] 21.6% | [3] -23.8% | [4] -6% | [5] -11.3% | [6] -9.2%

Cc1ccc(S(=O)(=O)NCCN)cc1
inactive: [1] 9.45% | [2] 11.2% | [3] 24.2% | [4] -19.5% | [5] -6.4% | [6] -3.3%

Cc1cc(Cl)ccc1C1OC(=O)c2c1ccc1ccccc21 (stereo unspecified)
inactive: [1] 16.9% | [2] 6.8% | [3] -6.25% | [4] 15.6% | [5] 7.5% | [6] 13.8%

N#CSCC(=O)CCC(=O)O
inactive: [1] -2.75% | [2] 0.7% | [3] -8.8% | [4] -15% | [5] 3.75% | [6] -1.1%

C=C1CC[N+]2(CCCC)CCCC12 (stereo unspecified)
inactive: [1] 4.85% | [2] 29.2% | [3] 16.2% | [4] -4.1% | [5] 41.6% | [6] 1%

COc1ccc(Cl)cc1[N+](=O)[O-]
inactive: [1] 27.6% | [2] 3.15% | [3] -3.85% | [4] 9.5% | [5] 13.6% | [6] 18.2%

O=C(/C=C(\O)C(=O)O)/C=C(\O)c1ccc(Cl)cc1
inactive: [1] -15.7% | [2] 0.7% | [3] -27.4% | [4] -10.4% | [5] -23.8% | [6] -31.5%

COc1ccc(-c2c(C#N)c(S)n(NS(=O)(=O)c3ccccc3)c(=O)c2C#N)cc1
inactive: [1] 16.8% | [2] 56.7% | [3] 43.7% | [4] -1.5% | [5] 34% | [6] 58%

S=C(SCc1c(Cl)cccc1Cl)N1CCSCC1
inactive: [1] -13.9% | [2] -14.2% | [3] 23.1% | [4] -6.85% | [5] 53% | [6] 0.6%

COc1ccc(C2c3cc4c(cc3OC(N3CCOCC3)C2C)OCO4)c(OC)c1OC (stereo unspecified)
inactive: [1] 2.45% | [2] 5.4% | [3] 14% | [4] -1.1% | [5] 11.8% | [6] 21.7%

CCN(CC)CC(O)c1ccc2ccccc2c1 (stereo unspecified)
inactive: [1] 47.6% | [2] 13.2% | [3] 25.8% | [4] -21.2% | [5] 22.4% | [6] 40.9%

COc1cc2c(cc1OC)C(=O)N(c1ccc(O)cc1)C2=O
inactive: [1] -8.25% | [2] -17.6% | [3] -7.8% | [4] 20.8% | [5] 12.3% | [6] 3.9%

COc1cccc(NC(=O)CC(=O)N2N=C(N(CCC#N)c3ccc(Cl)cc3)CC2c2ccccc2)c1 (stereo unspecified)
inactive: [1] 19.1% | [2] -4.2% | [3] 19.1% | [4] 8.9% | [5] -0.15% | [6] -0.75%

Cl[Si]1(Cl)Oc2ccccc2O[Si](Cl)(Cl)Oc2ccccc2O1
inactive: [1] 16.2% | [2] 10.6% | [3] 8.35% | [4] 28.6% | [5] 3.7% | [6] 10.2%

O=C1CCCCC1CC1(O)C(=O)NC2CCC(Br)CC21 (stereo unspecified)
inactive: [1] -11.6% | [2] -3.3% | [3] 21.6% | [4] 8.75% | [5] 18.7% | [6] 5.6%

CCC/C(=N/NC(=O)C(N)=O)C(CC)C(=O)CCC(=O)N(Cc1ccccc1)Cc1ccccc1 (stereo unspecified)
inactive: [1] -17.6% | [2] -15.6% | [3] -26.6% | [4] 10.8% | [5] -10.4% | [6] -21.3%

C=C1C(=O)O[C@@H]2/C=C(/C)[C@@H](OC(C)=O)C/C=C(\C)C(O)[C@@H](OC(=O)/C(C)=C\C)C12 (stereo partly specified)
inactive: [1] 17.4% | [2] -0.2% | [3] 22.5% | [4] 9.1% | [5] 12.6% | [6] -50.4%

O=C1C(=Nc2ccc(Cl)nc2)CC(c2ccccc2)N1c1ccc(Cl)nc1 (stereo unspecified)
inactive: [1] 7.9% | [2] 9.25% | [3] 16.1% | [4] 22.4% | [5] 3% | [6] -4%

C[n+]1c(-c2ccc(Cl)c(Cl)c2)c2cc(N)ccc2c2ccccc21
inactive: [1] 14.9% | [2] -22.6% | [3] 30.6% | [4] 3.9% | [5] 7.2% | [6] 14.4%

CCC1([N+](=O)[O-])COC2(CCCCC2)OC1
inactive: [1] 6.95% | [2] 23.7% | [3] -11.4% | [4] -1.35% | [5] 13.6% | [6] -13.1%

Oc1cccc2ccc[n+](CCc3ccccc3)c12
inactive: [1] 1.4% | [2] 9.15% | [3] 8.7% | [4] -13.5% | [5] -5.9% | [6] 31.6%

COc1cccc2c(Cl)c3ccc(Cl)cc3nc12
inactive: [1] 11.4% | [2] 5.25% | [3] 0.8% | [4] -39.1% | [5] -18.9% | [6] 15.8%

CCCCCCCOC(C)=O
inactive: [1] 14.8% | [2] -11.8% | [3] 11.3% | [4] -16.2% | [5] -3% | [6] 21.6%

Cc1c(-c2coc(-c3ccc(Cl)cc3)n2)c(=O)n(-c2ccccc2)n1C
inactive: [1] -7.85% | [2] -43.2% | [3] -22.1% | [4] -9.9% | [5] 7.4% | [6] -6.6%
